# Where “and” joins values, the source holds several entries; their conditions need not be identical. Equal entries are not always repeated. Results filed as inconclusive are left out. Entries that show only a call come without a potency. Unmarked numbers belong to inactive results. Calls of active or inactive are those of the source. Calls come from the whole dose curve; as a rule, active = well fitted curve in the direction sought with a large enough effect; inconclusive = small, poorly fitted or top-dose-only effect, or another doubt; inactive = no such curve, though single readings can be large; an effect the other way counts as inactive or inconclusive.
# Tests used:
# MKL-1 = assay: qHTS assay to identify novel small-molecules to repurpose for Merkel cell carcinoma treatment (AID 1296009); conditions: MCC and control cell lines, CellTiter-Glo viability, 72 h; series mostly up to 46 µM; note: nearly all actives have a fitted effect of over 60% in size
# Outline: (§1)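 Viability readout: ATP luminescence (CellTiter-Glo) after 72 hr drug exposure at 37 degree celsius. Dose-response format was 8 points for NPC and 11 points for MIPE; data normalized to in-plate controls.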
# MKL-2 = assay: as above; conditions: MCC and control cell lines, CellTiter-Glo viability, 72 h; series mostly up to 46 µM
# Outline: as §1
# UISO = assay: as above; conditions: MCC and control cell lines, CellTiter-Glo viability, 72 h; series mostly up to 46 µM
# Outline: as §1
# WaGa = assay: as above; conditions: MCC and control cell lines, CellTiter-Glo viability, 72 h; series mostly up to 46 µM
# Outline: as §1
# C33A = assay: Primary qHTS to identify gynecologic anti-cancer compounds using libraries of approved drugs and bioactive compounds (AID 1345084); conditions: Gynecologic cancer cell panel viability, ATPlite luminescence, 48 h; series mostly up to 57.5 µM; note: nearly all actives have a fitted effect of over 55% in size
# Outline: (§2)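 48 h compound exposure at 37 C, 5% CO2; five-point qHTS. ATPlite luminescence readout of cell ATP.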
# CAOV3 = assay: as above; conditions: Gynecologic cancer cell panel viability, ATPlite luminescence, 48 h; series mostly up to 57.5 µM
# Outline: as §2
# CASKI = assay: as above; conditions: Gynecologic cancer cell panel viability, ATPlite luminescence, 48 h; series mostly up to 57.5 µM
# Outline: as §2
# Es-2 = assay: as above; conditions: Gynecologic cancer cell panel viability, ATPlite luminescence, 48 h; series mostly up to 57.5 µM
# Outline: as §2
# HeLa = assay: as above; conditions: Gynecologic cancer cell panel viability, ATPlite luminescence, 48 h; series mostly up to 57.5 µM
# Outline: as §2
# Hek293T = assay: as above; conditions: Gynecologic cancer cell panel viability, ATPlite luminescence, 48 h, control line for the selectivity index; series mostly up to 57.5 µM
# Outline: as §2
# JEG-3 = assay: as above; conditions: Gynecologic cancer cell panel viability, ATPlite luminescence, 48 h; series mostly up to 57.5 µM
# Outline: as §2
# OV90 = assay: as above; conditions: Gynecologic cancer cell panel viability, ATPlite luminescence, 48 h; series mostly up to 57.5 µM
# Outline: as §2
# PA-1 = assay: as above; conditions: Gynecologic cancer cell panel viability, ATPlite luminescence, 48 h; series mostly up to 57.5 µM
# Outline: as §2
# SKOV3 = assay: as above; conditions: Gynecologic cancer cell panel viability, ATPlite luminescence, 48 h; series mostly up to 57.5 µM
# Outline: as §2
# Tov-21-G = assay: as above; conditions: Gynecologic cancer cell panel viability, ATPlite luminescence, 48 h; series mostly up to 57.5 µM
# Outline: as §2
# Tov112D = assay: as above; conditions: Gynecologic cancer cell panel viability, ATPlite luminescence, 48 h; series mostly up to 57.5 µM
# Outline: as §2
# [1] = Drug repurposing screens with cells derived from glioblastoma tumor samples (AID 1345199); conditions: GBM patient neurospheres viability, ATP luminescence, 48 h; note: nearly all actives have a fitted effect of over 40% in size
# Outline: (§3)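 Primary testing used CD133+ neurospheres from four GBM patients, seven concentrations, 48 h exposure and ATP-based viability; confirmation added three slower-growing patient lines.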
# NIH3T3 = assay: qHTS assay to identify novel small-molecules to repurpose for Merkel cell carcinoma treatment (AID 1296009); conditions: MCC and control cell lines, CellTiter-Glo viability, 72 h; at 44.8 µM (top of the series) unless noted; note: nearly all actives have a fitted effect of over 60% in size
# Outline: as §1
# astro = assay: Drug repurposing screens with cells derived from glioblastoma tumor samples (AID 1345199); conditions: viability, ATP luminescence, 48 h; series mostly up to 45.9 µM; note: nearly all actives have a fitted effect of over 40% in size
# Outline: as §3
# [2] = at 45.9 µM (top of the series), tumour line B
# [3] = at 45.9 µM (top of the series), tumour line D
# [4] = at 46 µM (top of the series), tumour line A
# [5] = at 46.1 µM (top of the series), tumour line C
# Potency is the fitted concentration of half-maximal effect.
smiles,measurement,setting,value
C[C@@H]1CN(c2c(F)c(N)c3c(=O)c(C(=O)O)cn(C4CC4)c3c2F)C[C@H](C)N1,Potency,MKL-1,inactive
same,Potency,MKL-2,inactive
same,Potency,UISO,inactive
same,Potency,WaGa,inactive
same,Potency,C33A,inactive
same,Potency,CAOV3,inactive
same,Potency,CASKI,inactive
same,Potency,Es-2,inactive
same,Potency,HeLa,inactive
same,Potency,Hek293T,inactive
same,Potency,JEG-3,inactive
same,Potency,OV90,inactive
same,Potency,PA-1,inactive
same,Potency,SKOV3,inactive
same,Potency,Tov-21-G,inactive
same,Potency,Tov112D,inactive
same,"activity, negative = cell killing",[1]; [2],-1.03%
same,"activity, negative = cell killing",[1]; [3],-17%
same,"activity, negative = cell killing",[1]; [4],-8%
same,"activity, negative = cell killing",[1]; [5],-3.77%
CCC(=O)O[C@]1(C(=O)CCl)[C@@H](C)C[C@H]2[C@@H]3CCC4=CC(=O)C=C[C@]4(C)[C@@]3(F)[C@@H](O)C[C@@]21C,Potency,MKL-1,inactive
same,Potency,MKL-2,inactive
same,outcome,NIH3T3,inactive
same,Potency,UISO,inactive
same,Potency,WaGa,inactive
same,Potency,C33A,inactive
same,Potency,CAOV3,inactive
same,Potency,CASKI,inactive
same,Potency,Es-2,inactive
same,Potency,Hek293T,inactive
same,Potency,JEG-3,inactive
same,Potency,OV90,inactive
same,Potency,PA-1,inactive
same,Potency,Tov-21-G,inactive
same,Potency,Tov112D,inactive
same,"activity, negative = cell killing",[1]; [2],-2.08%
same,"activity, negative = cell killing",[1]; [3],0.817%
same,"activity, negative = cell killing",[1]; [5],10.1%
CC[C@H](NC(C)C)[C@H](O)c1ccc(O)c2[nH]c(=O)ccc12,Potency,MKL-1,inactive
same,Potency,MKL-2,inactive
same,Potency,UISO,inactive
same,Potency,WaGa,inactive
same,Potency,C33A,inactive
same,Potency,CAOV3,inactive
same,Potency,CASKI,inactive
same,Potency,Es-2,inactive
same,Potency,HeLa,inactive
same,Potency,Hek293T,inactive
same,Potency,JEG-3,inactive
same,Potency,OV90,inactive
same,Potency,PA-1,inactive
same,Potency,SKOV3,inactive
same,Potency,Tov-21-G,inactive
same,Potency,Tov112D,inactive
same,"activity, negative = cell killing",[1]; [2],-9.21%
same,"activity, negative = cell killing",[1]; [3],-7.02%
same,"activity, negative = cell killing",[1]; [4],-27%
same,"activity, negative = cell killing",[1]; [5],18.7%
same,Potency,astro,inactive
O=C(O)C1CCCN(CCC=C(c2ccccc2)c2ccccc2)C1 (stereo not drawn),Potency,MKL-1,inactive
same,Potency,MKL-2,inactive
same,Potency,UISO,inactive
same,Potency,WaGa,inactive
CCN1CCCC1CNC(=O)c1cc(S(N)(=O)=O)ccc1OC (stereo not drawn),Potency,MKL-1,inactive
same,Potency,MKL-2,inactive
same,Potency,UISO,inactive
same,Potency,WaGa,inactive
NS(=O)(=O)c1cc2c(cc1Cl)NC(C(Cl)Cl)NS2(=O)=O (stereo not drawn),Potency,MKL-1,inactive
same,Potency,MKL-2,inactive
same,Potency,UISO,inactive
same,Potency,WaGa,inactive
same,Potency,C33A,inactive
same,Potency,CAOV3,inactive
same,Potency,CASKI,inactive
same,Potency,Es-2,inactive
same,Potency,HeLa,inactive
same,Potency,Hek293T,inactive
same,Potency,JEG-3,inactive
same,Potency,OV90,inactive
same,Potency,PA-1,inactive
same,Potency,SKOV3,inactive
same,Potency,Tov-21-G,inactive
same,Potency,Tov112D,inactive
same,"activity, negative = cell killing","[1]; at 20 µM (top of the series), tumour line C",6.84%
same,"activity, negative = cell killing","[1]; at 21.2 µM (top of the series), tumour line B",-4.6%
same,"activity, negative = cell killing","[1]; at 21.2 µM (top of the series), tumour line D",-11.1%
same,"activity, negative = cell killing","[1]; at 21.3 µM (top of the series), tumour line A",-6.45%
same,Potency,astro,inactive
COc1ccc2cc3[n+](cc2c1OC)CCc1cc2c(cc1-3)OCO2,Potency,MKL-1,1.88 µM (active) and 2.96 µM (active)
same,Potency,MKL-2,841 nM (active) and 1.48 µM (active)
same,Potency,UISO,9.44 µM (active) and 14.8 µM (active)
same,Potency,WaGa,2.09 µM (active)
same,Potency,C33A,8.91 µM (active)
same,Potency,CASKI,2.24 µM (active)
same,Potency,Es-2,15.8 µM (active)
same,Potency,OV90,5.62 µM (active)
same,Potency,Tov-21-G,inactive
same,Potency,astro,6.31 µM (active)

# — PubChem BioAssay (NCATS)
